Our source for the growth values is PubChem BioAssay (NCI).

This is part of a sample that, as a whole, favours compounds with a hit. Of some 83,000 tested, about 20% had one in any assay.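 96-well plates, one dose, 48 hours. Percent growth reported; active if below 10.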 Values without a mark were called inactive. Activity calls are given as the source filed them.

Test systems include NCI-H23 lung; NCI-H226 lung; NCI-H322M lung; HOP-62 NSCLC; NCI-H460 lung; NCI-H522 lung; A549/ATCC NSCLC; 786-0 renal; COLO 205 colon; DU-145 prostate; K-562 leukemia; MALME-3M melanoma; MDA-MB-231 breast; RXF 393 renal; SF-268 CNS; SF-295 CNS; SF-539 CNS; UACC-257 melanoma; M14 melanoma; HCT-15 colon.
What all share (assay): NCI-60 one-dose screen, 48 h (100 = growth as untreated, 0 = no growth, -100 = all killed)
Conditions in all cases: 10 µM unless noted

On to `CC[C@H](C)C(=O)O[C@H]1C[C@@H](C)C=C2C=C[C@H](C)[C@H](CC[C@@H]3C[C@@H](O)CC(=O)O3)[C@H]21`, for which the growth in the experiment with NCI-H23 lung is 67.8%; in the experiment on NCI-H226 lung, 95.5%; with NCI-H322M lung it was 54.2%; in the experiment on HOP-62 NSCLC, 104%; in the experiment with NCI-H460 lung, 102%; with NCI-H522 lung it was 27.3%. Moreover, the growth in the experiment on A549/ATCC NSCLC is 102%; in the experiment with 786-0 renal, 90.5%; with COLO 205 colon, 99.7%; in the experiment on DU-145 prostate, 106%; in the experiment with K-562 leukemia, 104%; in the experiment with MALME-3M melanoma, 89.7%. Further, the growth in the experiment with MDA-MB-231 breast is -35.3% (active); in the experiment on RXF 393 renal, 97.7%; in the experiment on SF-268 CNS, 42.7%; in the experiment with SF-295 CNS it was 28.8%; in the experiment with SF-539 CNS, 95.9%; in the experiment with UACC-257 melanoma, 83.5%. Besides, the growth was 59.2% with M14 melanoma and 55.1% with HCT-15 colon.
For the compound `C[C@@H]1CC[C@H]2[C@@H](C)C(O)O[C@@H]3O[C@]4(C)CC[C@@H]1[C@]32OO4` (stereo not given in full), the growth with NCI-H23 lung was 15.4%; with NCI-H226 lung, 69.8%; in the experiment on NCI-H322M lung it was 68.9%; with HOP-62 NSCLC, 59.4%; with NCI-H460 lung, 30.6%; in the experiment with NCI-H522 lung it was -8.88% (active). The growth in the experiment with A549/ATCC NSCLC is 41.5%; in the experiment on 786-0 renal, 46.1%; in the experiment on COLO 205 colon it was 6.72% (active); with DU-145 prostate it was 75.1%; in the experiment with K-562 leukemia, 10.8%; with MALME-3M melanoma, 28.3%. In addition, the growth was 77.4% in the experiment on MDA-MB-231 breast; 49.3% in the experiment on RXF 393 renal; 52.7% in the experiment on SF-268 CNS; 26.4% with SF-295 CNS; 33.6% with SF-539 CNS; 38.3% in the experiment on UACC-257 melanoma. The growth with M14 melanoma is 29.8%; with HCT-15 colon it was 10.7%.
In the case of `O=C(Nc1ccc(Oc2ccc(NC(=O)Nc3ccc([N+](=O)[O-])cc3)cc2)cc1)Nc1ccc([N+](=O)[O-])cc1`, the growth is -17.8% (active) in the experiment on NCI-H23 lung; 24.4% in the experiment on NCI-H226 lung; 22.6% in the experiment with NCI-H322M lung; -25% (active) with HOP-62 NSCLC; 2.83% (active) in the experiment with NCI-H460 lung; -15.3% (active) in the experiment with NCI-H522 lung. Also, the growth with A549/ATCC NSCLC was 7.01% (active); in the experiment with 786-0 renal it was -1.95% (active); in the experiment on COLO 205 colon, -51.1% (active); with DU-145 prostate it was 17.3%; with K-562 leukemia, -4.47% (active); in the experiment on MALME-3M melanoma it was -3.45% (active). The growth is 35.1% in the experiment with MDA-MB-231 breast; 28.7% in the experiment on RXF 393 renal; 19.7% in the experiment with SF-268 CNS; 22% with SF-295 CNS; 24.9% with SF-539 CNS; -20.9% (active) with UACC-257 melanoma. The values for the growth in the experiment on M14 melanoma and in the experiment on HCT-15 colon were 5.41% (active) and 10.3%, respectively.
As to `CCC(C)CC(C)C(=O)c1c(O)ccn(OC)c1=O` (stereo not given), the growth in the experiment on NCI-H23 lung is 84.7%; with NCI-H226 lung, 84.2%; in the experiment with NCI-H322M lung, 69.2%; in the experiment with HOP-62 NSCLC, 54.8%; in the experiment on NCI-H460 lung, 77.8%; in the experiment with NCI-H522 lung it was 90.9%. For the same compound, the growth was 90.8% in the experiment with A549/ATCC NSCLC; 101% in the experiment with 786-0 renal; 109% in the experiment with COLO 205 colon; 66.8% in the experiment on DU-145 prostate; 69.3% with K-562 leukemia; 80.7% in the experiment on MALME-3M melanoma. Besides, the growth was 61.7% with MDA-MB-231 breast; 72.5% in the experiment with RXF 393 renal; 54.2% in the experiment with SF-268 CNS; 87.1% in the experiment with SF-295 CNS; 63.2% with SF-539 CNS; 97.7% in the experiment on UACC-257 melanoma. Moreover, the growth in the experiment on M14 melanoma was 71.1%; in the experiment with HCT-15 colon, 29.9%.
With `COc1ccc(C(=O)Nc2nc(-c3ccc(Cl)cc3)cs2)cc1`, the growth in the experiment with NCI-H23 lung was 114%; with NCI-H226 lung it was 95.6%; in the experiment on NCI-H322M lung it was 86.8%; with HOP-62 NSCLC, 90.8%; in the experiment on NCI-H460 lung, 105%; in the experiment on NCI-H522 lung, 105%. The growth was 100% in the experiment on A549/ATCC NSCLC; 108% with 786-0 renal; 102% in the experiment with COLO 205 colon; 111% in the experiment with DU-145 prostate; 104% with K-562 leukemia; 111% in the experiment with MALME-3M melanoma. In addition, the growth was 105% with MDA-MB-231 breast; 97.1% in the experiment on RXF 393 renal; 105% in the experiment on SF-268 CNS; 97.5% in the experiment on SF-295 CNS; 93% in the experiment on SF-539 CNS; 98.5% in the experiment on UACC-257 melanoma. The growth in the experiment with M14 melanoma is 113%; in the experiment with HCT-15 colon it was 94.9%.
Take `O=C(Nc1cccc([N+](=O)[O-])c1)c1cccc(C(=O)Nc2cccc([N+](=O)[O-])c2)c1`: the growth in the experiment on NCI-H23 lung is 107%; in the experiment on NCI-H226 lung, 71%; with NCI-H322M lung, 77.1%; with HOP-62 NSCLC it was 106%; with NCI-H460 lung, 74%; in the experiment on NCI-H522 lung it was 22.5%. The growth is 59.9% in the experiment with A549/ATCC NSCLC; 73.9% in the experiment with 786-0 renal; 120% with COLO 205 colon; 84.5% in the experiment with DU-145 prostate; 91.2% in the experiment with K-562 leukemia; 49.5% with MALME-3M melanoma. Also, the growth in the experiment on MDA-MB-231 breast was 83.1%; in the experiment on RXF 393 renal, 29.4%; with SF-268 CNS it was 30.2%; with SF-295 CNS it was 67.3%; in the experiment with SF-539 CNS it was 84.3%; with UACC-257 melanoma, 77%. Moreover, the growth with M14 melanoma was 85.4%; in the experiment with HCT-15 colon, 85.5%.
In the case of `C[n+]1c2ccccc2c(Nc2ccc(N3CCCCC3)cc2)c2[nH]c3ccccc3c21`, the growth is -76.3% (active) with NCI-H23 lung; -56.5% (active) in the experiment on NCI-H226 lung; -95.2% (active) in the experiment with NCI-H322M lung; -93.8% (active) in the experiment with HOP-62 NSCLC; -84.1% (active) in the experiment on NCI-H460 lung; -96.5% (active) with NCI-H522 lung. Besides, the growth in the experiment on A549/ATCC NSCLC is -88% (active); with 786-0 renal, -98.5% (active); in the experiment on COLO 205 colon it was -87% (active); in the experiment with DU-145 prostate, -95.7% (active); in the experiment with K-562 leukemia, -74% (active); in the experiment on MALME-3M melanoma it was -77.8% (active). The growth in the experiment on MDA-MB-231 breast was -91.1% (active); with RXF 393 renal it was -96.5% (active); in the experiment on SF-268 CNS, -93.4% (active); in the experiment with SF-295 CNS, -85.7% (active); in the experiment on SF-539 CNS, -99.1% (active); in the experiment with UACC-257 melanoma it was -98.7% (active). For the same compound, the growth was -97.3% (active) with M14 melanoma and -78.8% (active) in the experiment on HCT-15 colon.
